High-throughput results as filed in PubChem BioAssay.
This is a sample that favours compounds with a hit; in the whole collection about 2.2% have one here.
APP 5UTR inh: APP translation inhibition; SH-SY5Y APP 5'UTR-luciferase reporter, luminescence; 0.82% of 190,000 active; inhibition, % at 2 µM;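 active means inhibition above a set limit, derived from the sample mean plus 3 SD, cut at about 45% in these data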
Ba/F3 V617F tox: lowers viability of Ba/F3 cells expressing EpoR and JAK2V617F. ATP luminescence. inhibition, % at 5.6 µM. 1.1% of 220,000 active. AID 1446;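 active means inhibition above the campaign mean plus 3 SD over all tested compounds, cut at about 24% in these data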;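 further: cytokine-independent growth of Ba/F3 cells driven by EpoR plus mutant JAK2; 0% = DMSO-treated cells and 100% = JAK inhibitor I control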
aSyn UTR inh: 5' untranslated region of α-synuclein, MLPCN primary screen; inhibition, % (tested at 7.5 µM); AID 1813; alpha-synuclein 5'UTR reporter, inhibitor activity; 0.82% of 300,000 active; in the data active means inhibition above about 60%;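 further: H4 neuroglioblastoma cells stably carrying SNCA 5'UTR luciferase fusion; 0% = DMSO wells and 100% = positive control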
KLF5 inh: inhibitors of KLF5 expression; DLD-1 KLF5 promoter-luciferase reporter, luminescence; inhibition, % at 5 µM; 0.23% of 290,000 active; AID 1700;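 active means inhibition above a per-plate limit of that plate's mean compound inhibition plus 3 SD, cut at about 60% in these data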;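 further: 0% = DMSO wells and 100% = LY294002 at 200 µM; higher means less KLF5 promoter-driven luciferase light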
BaF3 parental: parental Ba/F3 viability inhibition as JAK2V617F counter-screen | CellTiter-Glo ATP luminescence | inhibition, % at 5.6 µM | 1.1% of 220,000 active | AID 1486;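 active means inhibition above a per-campaign cutoff, the mean inhibition of all tested compounds plus 3 SD, cut at about 27% in these data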;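 further: 0% = DMSO wells and 100% = JAK Inhibitor I control wells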
IEC-6 tox: kills IEC-6 intestinal cells in KLF5 counter-screen | IEC-6 cytotoxicity, luminescence viability | inhibition, % at 5 µM | 0.78% of 290,000 active | AID 1825; in the data active means inhibition above about 22%;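 further: 0% = plate median of test compound wells and 100% = cytotoxic reference compound wells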
Numbers without * were called inactive; . = no result shown.

SMILES | APP 5UTR inh | Ba/F3 V617F tox | aSyn UTR inh | KLF5 inh | BaF3 parental | IEC-6 tox
O=C(CNC(=O)c1ccccc1Br)N/N=C/c1ccccc1O | 16 | 3 | 4 | -15 | 5 | 4
S=c1[nH]nc(COc2ccc(Cl)cc2Cl)n1-c1ccccc1 | . | . | 8 | -4 | . | 3
COc1cc(-c2noc(C)c2C#CC2(O)CCCCC2)cc(OC)c1OC | . | . | 14 | -2 | . | 9
CN(CC(O)COc1ccc(OCC(O)CN(C)C2CCCCC2)cc1)C1CCCCC1 (configuration not stated) | 9 | 1 | -11 | -36 | 6 | 11
Nc1ccccc1C#Cc1ccccc1 | -119 | 14 | -162 | -109 | 35* | 0
CS(=O)(=O)N(CC(=O)Nc1ccc(CC#N)cc1)c1ccc(C23CC4CC(CC(C4)C2)C3)cc1 | 0 | 2 | -37 | 2 | 4 | -1
Cc1cccc(NC(=S)N(CCN(C)C)Cc2cc3cccc(C)c3[nH]c2=O)c1 | 11 | -4 | 2 | -25 | 2 | -1
O=Cc1cc2ccccc2nc1SCc1ccc(Cl)cc1 | 3 | 3 | 95* | -4 | 3 | 0
Cc1cccc(NC(=S)N=Nc2c(O)n(C)c3ccc(S(=O)(=O)N4CCOCC4)cc23)c1 | 66* | -7 | 83* | -6 | 0 | -3
COc1ccc(Nc2cc3n(c(=O)n2)CCc2cc(OC)c(OC)cc2-3)c(C)c1 | . | . | 80* | -7 | . | 6
Cc1cnc(C(=O)OCC(=O)NC(=O)c2ccccc2)cn1 | . | . | 3 | . | . | .
CCOC(=O)Nc1ccc2c(c1)N(C(=O)CCN(CC)CC)c1ccccc1CC2 | . | . | 6 | -21 | . | 5
CCc1nnc(NC(=O)CSc2nc(N)c(NC(=O)c3ccc(OC)cc3)c(=O)[nH]2)s1 | . | . | -3 | -27 | . | 5
COc1ccc(NC(=O)CSc2nc3ccccc3c3nc4ccccc4n23)cc1 | 81* | -1 | . | 8 | 5 | -3
Cc1ccc(Cl)c(NC(=S)N(CCCN2CCOCC2)Cc2ccco2)c1 | -9 | 11 | 5 | -2 | 36* | 6
CC(C)(C)c1ccc(Oc2ccc(NC(=O)c3ccco3)cn2)cc1 | . | 80* | -11 | -32 | 72* | 13
C/C(Cl)=C\C[N+](C)(C)CC(=O)OCCc1ccccc1 | . | 0 | 13 | -32 | -3 | -7
COc1ccc(NC(=O)C2Cc3cccc(OC)c3O/C2=N\O)cc1 (configuration not stated) | . | . | -4 | 9 | . | 4
BrC(=C\c1ccccc1)/C=N/Nc1nc(N2CCOCC2)nc(N2CCOCC2)n1 | 63* | 2 | -2 | -7 | 6 | 13
O=C(NC(=S)Nc1cccc2cccnc12)c1ccccc1 | -8 | -5 | -43 | -14 | 102* | -2
Cc1cc(=O)[nH]c(N=N/C(=N/Nc2ccc(O)cc2)c2ccccc2)n1 | -91 | -3 | -100 | -94 | 1 | 3
COc1ccc([N+](=O)[O-])cc1N(CC(=O)NCCSc1ccc(C)cc1)S(C)(=O)=O | 4 | 3 | -6 | -28 | -3 | -2
COc1cc2c(cc1OC)C(c1ccccc1N)=NCC2 | . | 38* | -1 | -1 | 47* | 1
CCCCOc1ccc(C(O)C(CN2CCCCC2)c2ccccc2)cc1 (configuration not stated) | 4 | -2 | -27 | -14 | 11 | -5
CCCN(CCC)S(=O)(=O)c1ccc(C(=O)Nc2nnc(-c3cc(OC)cc(OC)c3)o2)cc1 | 4 | 12 | 82* | 26 | 9 | 1
SMILES | APP 5UTR inh | Ba/F3 V617F tox | aSyn UTR inh | KLF5 inh | BaF3 parental | IEC-6 tox
COP(=O)(OC)c1nc(-c2cccc3ccccc23)oc1N1CCOCC1 | -28 | -1 | 15 | -23 | 28* | 5
CC(=O)Nc1cccc(NC(=O)c2ccco2)c1 | -8 | -1 | -16 | 11 | 6 | -2
O=[N+]([O-])c1ccc(C[n+]2cc(-c3ccc(Cl)c(Cl)c3)n3c2CCCCC3)cc1 | . | -2 | 9 | -28 | 1 | 5
CCOc1ccc(-n2c(C)cc(C(=O)CCl)c2C)cc1 | 27 | 0 | 111* | -18 | 0 | -1
CCCCCNC(=O)N[C@H](C(=O)O)C(C)C | -4 | -5 | -14 | 3 | 90* | 4
O=C(O)CSc1cccc[n+]1[O-] | 2 | -3 | 14 | -23 | 1 | -5
COc1cc(/C=C/C(=O)c2ccc([N+](=O)[O-])o2)ccc1O | . | . | 67* | . | . | .
O=C(CSc1nnnn1C1CCCCC1)Nc1ccccc1F | -16 | -4 | 4 | -2 | 3 | 11
Cc1cccc(-c2nc3cc(NC(=O)C4CCCO4)ccc3o2)c1 (configuration not stated) | -138 | 1 | 72* | -163 | 5 | 3
CC(C)CC1(C)N=C(c2ccccc2)C(=S)N1 (configuration not stated) | -23 | -3 | 20 | -3 | -1 | -2
COc1ccc(NC(=O)c2oc3ccccc3c2NC(=O)c2ccco2)cc1 | 6 | -2 | 24 | -19 | 35* | -5
COc1cc(/C=C/c2nc3ccccc3c(=O)[nH]2)ccc1OC(F)F | . | . | -195 | -127 | . | -1
ClC1=C(Cl)C(Cl)=C(Cl)C1=C/C=C/c1ccccc1 | . | -3 | 113* | -15 | 1 | 3
CC1CN(c2ccc(Cl)nn2)CC(C)O1 (configuration not stated) | -9 | 6 | 14 | -25 | 1 | 2
OC(COc1ccccc1)CN1CCN(CC(O)COc2ccccc2)CC1 (configuration not stated) | -4 | 4 | 5 | -17 | 7 | -2
CN1Cc2c(N3CCOCC3)nc3sc(C(=O)c4ccc(Br)cc4)c(N)c3c2CC1(C)C | . | 5 | 105* | -5 | 0 | -2
C[C@@H](CN1C(=O)C(=O)NC[C@@H]1Cc1ccc(O)cc1)NC(=O)Cc1ccccc1 | . | . | -4 | -12 | . | 0
O=S(=O)(c1ccc2c(c1)OCCO2)N1CCN(c2ncnc3sccc23)CC1 | -1 | 44* | -9 | 11 | 78* | 9
COCc1cc(C)nc(OCC(=O)N/N=C/c2cc(C)n(-c3c(C)cccc3C)c2C)c1C#N | 57* | -3 | 0 | -47 | 5 | -6
Cc1ccccc1NC(=O)CN1C(=O)S/C(=C/c2cccnc2)C1=O | . | . | 19 | -9 | . | -1
O=C(Cn1c(-c2ccccc2)c[n+]2ccsc12)c1ccccc1 | 4 | 70* | -25 | 13 | 60* | 3
CC(=O)Nc1nc(NCc2ccccc2Cl)n(-c2ccccc2)n1 | . | . | 15 | -16 | . | -6
CCCCOCCCNC(=O)N[C@H](C(=O)OC)C(C)C | 4 | -1 | 2 | -8 | 1 | 1
Cc1cccc(N2C(N)=NC(N)=NC23CCCCC3)c1 | 6 | 61* | -5 | -4 | 61* | -6
